Source: PubChem BioAssay (National Center for Advancing Translational Sciences (NCATS))
D2 PAM-1: positive allosteric modulators of human D2 dopamine receptor; AID 485347; 340,000 tested, 0.34% active; potentiation, % at 10 µM; HEK293 T-REx D2, calcium flux, EC20 dopamine potentiation;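 active = potentiation over 3 SD above the plate norm, cut at about 30% in these data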
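Cells plated with tetracycline inducer and held overnight at 30 C; calcium dye loaded 30–90 min at room temperature; baseline taken, compound added and read 180 s; EC20 dopamine then added and read 180 s.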
D2 ag-1: activates the human D2 dopamine receptor; DiscoveRx PathHunter D2 beta-arrestin, luminescence, 90 min; 100% = 57 uM dopamine signal; 360,000 tested, 0.084% active; activation, % (concentration not given with the values); AID 624465; P14416; in the data active = activation above about 40%; inconclusive = between about 15% and that limit
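Agonist mode: compounds alone added to overnight-plated D2 PathHunter cells for 90 min at 37 C, with 57 uM final dopamine (EC100) defining full response. Beta-arrestin recruitment detected by chemiluminescent reagent, read after 1 h at ambient temperature.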
D2 ag-2: activates the human D2 dopamine receptor | P14416 | HEK293 T-REx D2 cells, calcium flux agonist mode | activation, % at 2 µM | 340,000 tested, 0.53% active | AID 485358;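 active = activation over 3 SD above normal in the single-dose calcium agonist read, cut at about 30% in these data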
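Agonism scored from kinetic calcium signal (1 read/sec, 180 s) following compound pin transfer, after a 10 s baseline. Cells: HEK293 Trex line expressing inducible D2 receptor coupled to calcium, dye-loaded after overnight culture at 30 C.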
D2 PAM-2: potentiates the human D2 dopamine receptor allosterically; P14416; AID 624464; potentiation, % (no concentration beside the values); 360,000 tested, 0.23% active; DiscoveRx D2 beta-arrestin cells, luminescence, 90 min; 100% = 57 uM dopamine signal; in the data active = potentiation above about 50%; inconclusive = mostly about 30% to 49%
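PathHunter beta-arrestin assay in DiscoveRx D2 cells. Compounds were added with an EC20 of dopamine (50 nM final) for 90 min at 37 deg C. Luminescence was read 1 h after detection reagent, with 57 uM dopamine as the EC100 control.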
D2 antagonist: antagonizes the human D2 dopamine receptor | P14416 | HEK293 TREx D2 cells, calcium flux, dopamine EC80 | inhibition, % at 10 µM | 340,000 tested, 2% active; in the data active = inhibition above about 30%; inactive = below that, where a call was filed
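Overnight-induced (tetracycline, 30 C) HEK293 T-REx cells carrying force-coupled D2 receive a no-wash calcium dye, then compound, then EC80 dopamine at 180 s; signals are read kinetically throughout.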
D3 ag: activates human D3 dopamine receptor beta-arrestin recruitment | DiscoveRx D3 beta-arrestin cells, luminescence, 90 min | shares compounds with D2 ag-2 | Potency, µM (series often up to 76.9 µM), usual class: activators | 2,300 tested, 4% active; note: nearly all actives have a fitted effect of over 70% in size
Target sequence (P35462 whole entry, looked up): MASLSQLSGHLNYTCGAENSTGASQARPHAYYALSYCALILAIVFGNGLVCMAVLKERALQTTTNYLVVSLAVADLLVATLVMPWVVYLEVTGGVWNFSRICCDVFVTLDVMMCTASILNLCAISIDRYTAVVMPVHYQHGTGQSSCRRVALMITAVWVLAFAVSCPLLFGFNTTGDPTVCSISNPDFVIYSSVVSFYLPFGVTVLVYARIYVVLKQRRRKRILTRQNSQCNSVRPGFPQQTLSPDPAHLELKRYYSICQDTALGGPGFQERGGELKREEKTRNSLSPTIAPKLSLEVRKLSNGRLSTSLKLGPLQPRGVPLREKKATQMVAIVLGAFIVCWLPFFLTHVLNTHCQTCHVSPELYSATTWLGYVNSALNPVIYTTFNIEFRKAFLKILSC
D2 ag-3: D2 receptor agonism, beta-arrestin counterscreen; shares compounds with D2 ag-2; Potency, µM (series often up to 76.9 µM), most hits filed as activators; AID 720507; DiscoveRx PathHunter D2 beta-arrestin, luminescence, 90 min; response scale: percent relative to full dopamine signal; 2,300 tested, 5.9% active; note: nearly all actives have a fitted effect of over 70% in size
A number is an active result; n = inactive; u = inconclusive; x = no result given; ! = not confirmed by another sample. Compounds with a hit are over-represented: about 2.4% of the library has one in this group of screens. Unless noted, calls come from the whole dose curve; as a rule, active = well fitted activation curve with a large enough effect; inconclusive = small, poorly fitted or top-dose-only effect; inactive = flat fitted curve, though single readings scatter.

SMILES	D2 PAM-1	D2 ag-1	D2 ag-2	D2 PAM-2	D2 antagonist	D3 ag	D2 ag-3
CC1(c2ccc(OC(F)F)cc2)NC(=O)N(CC(=O)Nc2cccnc2Cl)C1=O (stereo not given)	n	n	n	n	n	n	n
O=S(=O)(Nc1ccc(-c2cn3ccccc3n2)cc1)c1ccccc1	n	n	n	n	40	n	n
Cn1cnc(C(=O)N2CCN(c3ccccc3)CC2)c1C(=O)N1CCN(c2ccccc2)CC1	n	n	n	n	n	n	n
O=C(NCC(c1ccco1)N1CCN(c2ccccc2)CC1)c1ccco1 (stereo not given)	n	n	n	n	40	u	u
Clc1ccccc1CNc1nc2ccccc2c2nc(-c3cccnc3)nn12	n	x	n	x	x	x	x
CCC(C(=O)Nc1ccc2c(c1)OCCO2)n1nnc2ccccc2c1=O (stereo not given)	n	n	n	n	n	x	x
O=C(CC1C(=O)NCCN1C(=O)Nc1ccccc1)Nc1ccc(F)cc1 (stereo not given)	n	n	n	n	n	x	x
COc1ccc(Nc2ncc3c(n2)CCN(Cc2ccccc2C)C3)c(OC)c1	n	x	n	x	x	x	x
Cc1sc(NC(=O)c2ccco2)c(CN2CCN(c3ccccc3)CC2)c1C	n	n	41	n	n	n	n
CCN(CC)c1ccc(NC(=S)NC(=O)Cc2ccccc2)cc1	n	n	73.2	n	77.2	n	n
Cc1[nH]n(-c2ccccc2)c(=O)c1C1(C(F)(F)F)C(=O)N(c2ccc(F)cc2)C2=C1C(=O)CC(C)(C)C2 (stereo not given)	n	n	n	n	n	n	n
Cc1cc(C)cc(OCC(O)CN2CCN(C(=O)c3ccco3)CC2)c1 (stereo not given)	n	n	61	n	35	n	n
CC(C)Nc1nc(Cl)nc(NC2CCCCC2)n1	n	n	n	n	n	x	x
O=C(NCCCN1CCN(c2ccccc2F)CC1)Nc1ccccc1[N+](=O)[O-]	n	u	73	n	99	n	u
COc1cccc(OCC(O)CN2CCN(c3ncccn3)CC2)c1 (stereo not given)	n	u	78	n	69	n	u
O=C(Cn1cc(S(=O)(=O)N2CCN(c3ccccc3F)CC2)c2ccccc2c1=O)Nc1cccc(C(F)(F)F)c1	n	x	n	x	x	x	x
Cc1ccc2[nH]c3c(c2c1)CCCC3=O	n	n	n	n	n	x	x
COc1ccccc1CNS(=O)(=O)c1cc2c3c(c1)CCN3C(=O)CC2	n	n	n	u	75	n	n
CC(C)OC(=O)c1c(NS(=O)(=O)c2ccccc2)sc2c1CCCC2	n	n	n	n	n	n	n
COc1cccc(CN2CCN(c3ncccn3)CC2)c1	n	55	93	n	95	u	0.63µM
O=C(c1cccc([N+](=O)[O-])c1)N1CCN(C/C=C/c2ccccc2)CC1	n	n	n	n	n	x	x
CSc1ccc(/C=C/C(=O)OCC(=O)NC2CCCC2)cc1	x	n	x	n	x	x	x
CCCCCNCc1cccn1C	n	n	n	n	n	x	x
CC(=O)c1c(C)oc2c(Br)cc(NS(=O)(=O)c3ccc(Br)cc3)cc12	n	x	n	x	x	x	x
Cc1ccc(Cn2ncc3c(N4CCN(c5ccc(C)cc5)CC4)ncnc32)cc1	n	n	n	n	n	x	x
SMILES	D2 PAM-1	D2 ag-1	D2 ag-2	D2 PAM-2	D2 antagonist	D3 ag	D2 ag-3
N#C/C(=C/c1ccc(N2CCOCC2)o1)c1nc2ccccc2[nH]1	n	n	n	n	n	u	n
COc1ccccc1N1CCN(CC(C)N(C(=O)C2CCCCC2)c2ccccn2)CC1 (stereo not given)	n	n	40.3	n	82.1	n	n
Cc1noc(C)c1COc1ccc(C(=O)N(C)CCOc2ccccc2)cc1	n	n	n	n	n	n	n
CN(CC(=O)Nc1ccccc1Cl)C(=O)COC(=O)c1nc(Cl)ccc1Cl	n	n	n	n	n	x	x
COc1ccc(C2(NC(C)=O)CCN(C(=O)CCC(=O)O)CC2)cc1	n	n	50.8	n	n	n	n
CN(c1ccccc1)S(=O)(=O)c1ccc(NC(=O)c2nc(S(C)(=O)=O)ncc2Cl)cc1	n	n	n	n	n	n	n
Cc1cccc(C)c1NC(=O)NCCCN1CCN(c2ccccc2)CC1	n	u	74.2!	n	72.4	u	u
Cc1nc2c(C#N)c(C)[nH]n2c(=O)c1Cc1ccccc1	n	n	n	n	n	x	x
CCSc1nnc(NC(=O)c2c(C)noc2C)s1	n	n	n	n	n	x	x
O=S(=O)(c1ccc(Br)s1)N1CCN(CCOc2ccccc2)CC1	n	n	43	n	53	u	n
COc1ccccc1N1CCN(Cc2cc3c(cc2O)OCO3)CC1	n	n	75	n	98	n	n
Fc1cccc(CN2CCN(c3ncccn3)CC2)c1	n	80	77	55	83	u	1.4µM
CCN1CCC2(CC1)C(C#N)=C(N)Oc1c2sc2nc(C)cc(C)c12	n	n	67	n	53	n	n
O=CNc1ccccc1	n	n	n	n	n	n	n
CCn1nc(C(=O)N2CCN(Cc3ccc4c(c3)OCO4)CC2)c2ccccc2c1=O	n	n	50	n	n	n	n
CN(CCNC(=O)C1CCN(S(=O)(=O)N2CCOCC2)CC1)CCc1ccccc1	n	n	55	n	n	n	n
COCCn1c(C)cc(O)c(C(c2ccc(Cl)cc2)N2CCN(c3ccccc3)CC2)c1=O (stereo not given)	n	x	n	x	x	x	x
CCN1CCN(CCCN(Cc2ccco2)C(=S)Nc2ccc(C)c(Cl)c2)CC1	n	n	n	n	n	x	x
O=S(=O)(NCC(c1cccnc1)N1CCN(Cc2ccccc2)CC1)c1cc(F)ccc1F (stereo not given)	n	n	69.8	n	43.2	n	n
CNC(=O)N(O)C1N(/N=C/c2cc(Br)ccc2O)C(=S)SC1(C)C (stereo not given)	n	59.0	47.7	n	49.5	n	u
CC(=O)N1CCN(S(=O)(=O)c2cccc(C(=O)Nc3ccc(C)cn3)c2)CC1	n	n	n	n	n	x	x
O=C1OC(N2CCN(c3ccccn3)CC2)c2ccccc21 (stereo not given)	n	n	55	n	34	n	n
CCOc1cc(-c2c(C)c(CC)nc(N)c2C#N)ccc1O	n	u	n	n	n	n	u
COc1cc(NS(=O)(=O)c2cc(Br)cc3c2N(C(C)=O)C(C)C3)cc(OC)c1 (stereo not given)	n	x	n	x	x	x	x
COc1ccc(S(=O)(=O)c2cn(C)c3cc(N4CCOCC4)c(F)cc3c2=O)cc1	n	x	n	x	x	x	x
Cn1c(C=O)c(C#CC(C)(C)O)c2ccccc21	n	n	n	n	n	n	n
CCc1ccc(CNC(=O)Cn2nc(C)n3c(cc4cc(C)ccc43)c2=O)cc1	n	x	x	x	x	x	x
Cc1sc(NC(=O)c2ccco2)c(CN2CCN(c3ccccn3)CC2)c1C	n	n	68	n	124	n	n
